Source: PubChem BioAssay
Pin1 inhibitor: qHTS Assay to Find Inhibitors of Pin1. Peptidyl-prolyl cis-trans isomerase NIMA-interacting 1 (Homo sapiens), Q13526. Pin1 FP peptide displacement, HiFluor488, 10 min. Potency, µM (top dose mostly 115 µM), inactives show at the top dose activity, negative = inhibition, actives largely listed as inhibitors. 390,000 compounds, 0.009% hits; active means well fitted inhibition curve with a large enough effect in the polarisation, with a control signal flat, not every such curve was filed as active; inconclusive means small, poorly fitted or top-dose-only effect, or effect the other way, or a change in a side signal; inactive means no such curve, though single readings can be large or run the other way; the % refers to the polarisation; further: potency means the concentration at half of the fitted maximal effect; on the % scale 0 is the no-effect control and ±100 the full control effect
Target sequence (Q13526 whole entry, looked up): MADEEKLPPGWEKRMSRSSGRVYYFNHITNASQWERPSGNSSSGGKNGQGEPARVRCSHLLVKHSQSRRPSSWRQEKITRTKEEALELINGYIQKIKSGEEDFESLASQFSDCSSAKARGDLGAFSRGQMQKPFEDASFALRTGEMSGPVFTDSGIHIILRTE
Epigenetic derep: Quantitative High-Throughput Screen for Regulators of Epigenetic Control | 280,000 compounds, 0.2% hits | AID 1865, 2009 | Potency, µM (series often up to 53.9 µM), without a hit: top-dose GFP activation, actives largely listed as activators | murine LDR cells, GFP reporter derepression, 30 h; further: potency means the concentration at half of the fitted maximal effect; % of control where 0% means no effect; nearly all actives have a fitted effect of over 60% in size
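Reporter derepression read as number of fluorescent GFP-positive objects, 20-120 um in size, counted by laser-scanning cytometer. Mouse LDR line with an epigenetically silenced CMV-GFP locus; compound incubation 30 h, 37 C.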
p53 reactivator: qHTS assay for re-activators of p53 using a Luc reporter | H1299 p53-A138V BP100-luciferase reporter, luminescence, 24 h | Potency, µM (titrated, usually from 92.2 µM), for inactives: at the highest dose activity change, positive = activation, most hits filed as activators | 320,000 compounds, 0.063% hits; further: potency means the concentration at half of the fitted maximal effect; % of control where 0% means no effect; nearly all actives have a fitted effect of over 45% in size
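p53-null H1299 cells stably carrying temperature-sensitive p53-A138V and a BP100-luciferase reporter were pinned with compounds (4-point, 1:5 series) and held 24 hrs at 37 deg C. Luminescence was read 10 min after detection reagent.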
B2AR arrestin: qHTS assay of beta-arrestin-biased ligands of beta2-adrenergic receptor. AID 492947, 2010. Potency, µM (series often up to 46.1 µM), for inactives: at the highest dose activation, most hits filed as activators. beta-arrestin recruitment to beta2AR, cell-based reporter. 330,000 compounds, 0.02% hits;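 further: potency means the concentration at half of the fitted maximal effect; 0% = DMSO controls and full agonism = EC100 isoproterenol or metaproterenol; nearly all actives have a fitted effect of over 65% in size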
Target sequence (P07550 whole entry, looked up): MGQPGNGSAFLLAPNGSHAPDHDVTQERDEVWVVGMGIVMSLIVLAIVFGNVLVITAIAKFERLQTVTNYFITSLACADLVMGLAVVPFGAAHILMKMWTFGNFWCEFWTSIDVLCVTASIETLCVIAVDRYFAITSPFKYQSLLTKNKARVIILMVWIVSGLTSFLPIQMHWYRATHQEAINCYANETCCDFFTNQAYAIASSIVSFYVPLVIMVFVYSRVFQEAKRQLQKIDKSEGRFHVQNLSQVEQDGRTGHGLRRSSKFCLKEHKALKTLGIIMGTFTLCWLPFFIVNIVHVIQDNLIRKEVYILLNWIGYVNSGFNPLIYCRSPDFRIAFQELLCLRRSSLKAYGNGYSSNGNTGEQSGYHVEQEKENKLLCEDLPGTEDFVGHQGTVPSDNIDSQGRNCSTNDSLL
PI4K2A inh: qHTS for small molecular inhibitors of PI4K2A; purified PI4K2A, ADP-Glo luminescence, 1 h; stronger effect = lower value; activity change, negative = inhibition, % at 76.9 µM; 420,000 compounds, 0.13% hits; AID 1346378, 2018; in the data active means activity change below about -50%; inconclusive means mostly about -30% to -49%;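 further: -100% = wells without enzyme as full effect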
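ADP-Glo luminescence measured ADP generated by PI4K2A enzyme (4 ug/mL before mixing) with 1.2 mM PI substrate (pre-mix) and 300 microM ATP (pre-mix). Tris pH7.5 buffer with MgCl2, Triton X-100; 1 h reaction at ambient temperature.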
Giardia killer: Small Molecules that selectively kill Giardia lamblia: qHTS; Giardia lamblia trophozoite viability; activity change, % at 7.66 µM, hits read low; 340,000 compounds, 0.15% hits; AID 540267, 2011; in the data active means activity change below about -80%; inconclusive means between about -30% and that limit;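 further: parasites exposed to compound for two days anaerobically before the ATP read; on the % scale 0 is the no-effect control and ±100 the full control effect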
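Giardia trophozoites, 100 cells per well, were exposed to compounds for 48 hrs at 37 deg C under anaerobic conditions; viability was then read as ATP content by bioluminescence after 15-30 min at room temperature.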
Active calls of the source: *; ? = inconclusive; . = not tested or not shown. Shown are actives, neighbours in structure and some others; about 0.44% of the full set was active somewhere. Unless noted, the call rests on the fitted dose curve; in most records, active means well fitted curve in the direction sought with a large enough effect; inconclusive means small, poorly fitted or top-dose-only effect, or another doubt; inactive means no such curve, though single readings can be large; an effect the other way counts as inactive or inconclusive.

SMILES	Pin1 inhibitor	Epigenetic derep	p53 reactivator	B2AR arrestin	PI4K2A inh	Giardia killer
Cc1ccccc1OCC(=O)N/N=C/c1ccc([N+](=O)[O-])o1	11%	-1%	-7%	0%	1	-93*
CCC(NC(=O)Nc1ccc(O)cc1)(C(F)(F)F)C(F)(F)F	-2%	-1%	-5%	0%	-52*	3
CCC1CCCCN1CC(=O)Nc1cc(C)nn1-c1nc(C)cc(C)n1 (stereo not drawn)	2%	0%	-3%	35µM*	-5	0
Nc1cccc(S(=O)(=O)N2CCN(S(=O)(=O)c3c(F)cccc3F)CC2)c1	-3%	.	.	.	.	.
CC(=O)N/N=C/c1ccc([N+](=O)[O-])o1	.	.	.	.	2	.
CCOC(=O)CC1C(=O)NCCN1C(=O)c1cc2c(=O)n3cccc(C)c3nc2s1 (stereo not drawn)	1%	-2%	-7%	0%	-4	18
O=C(/C=C/c1ccc([N+](=O)[O-])s1)N1CCCCC1	5%	2%	?	0%	6	-82*
Cc1ccc2nsnc2c1NC(=O)c1ccc([N+](=O)[O-])o1	2%	.	-16%	0%	0	-85*
O=Cc1ccc(-c2cccs2)s1	2%	.	.	.	1	8
NC(=S)n1[nH]c(-c2ccc([N+](=O)[O-])cc2)c(N=Nc2ccc(Cl)cc2)c1=O	?	-3%	0%	16µM*	-2	-2
O=C1CCCC2=C1C(c1ccc(Br)cc1)c1c([nH]c(=S)[nH]c1=O)N2 (stereo not drawn)	-11%	2%	-8%	0%	-8	5
CC(=O)Nc1ccc(C(=O)OCC(=O)c2cccc([N+](=O)[O-])c2)cc1	-12%	2%	-1%	2%	-2	-28
CCc1ccc(C(=O)N/N=C/c2cccc3ccccc23)nc1	-5%	0%	32µM*	0%	1	-6
COc1ccc(-n2nc([N+](=O)[O-])c(=NCCc3cccc(C)c3)n2O)cc1	-1%	-1%	18%	0%	-3	-85*
CC1=Nc2ccccc2/C1=C\c1nc(-c2ccccc2)oc1O	?	0%	-1%	0%	3	3
O=C(Nc1ccc(Cl)cc1)Nc1nnc(SCc2ccccc2)s1	-5%	6%	28µM*	0%	-4	-8
Cc1cccc(CCN=c2c([N+](=O)[O-])nn(-c3ccccc3)n2O)c1	-3%	-2%	?	0%	1	-91*
O=[N+]([O-])c1ccc(C2=NN(c3ccccc3)C(c3ccco3)C2)cc1 (stereo not drawn)	?	2µM*	8%	0%	-1	?
CN(C)c1cccc(-c2cnc(N3CCC(c4ncc[nH]4)CC3)s2)c1	-2%	.	.	.	.	.
Cc1ccc(NS(=O)(=O)c2cc3c(cc2-c2ccco2)NC(=O)CO3)cc1C	5%	.	.	.	.	.
O=C(Nc1nccs1)C1CC(=O)N(c2ccc(F)cc2)C1 (stereo not drawn)	0%	.	-3%	-1%	-6	16
NC(=O)c1ccsc1NC(=O)c1ccc([N+](=O)[O-])o1	-1%	.	-16%	-1%	5	-95*
CCN(CC)c1ccc2nc3c(=O)n(C)c(=O)n(C)c3nc2c1	?	13µM*	.	.	-8	.
O=C(C1CCCCC1)N1CC(=O)N2CCCc3ccccc3C2C1 (stereo not drawn)	.	.	.	.	-2	.
O=C(CCS(=O)(=O)c1nc(-c2cccs2)cc(C(F)(F)F)n1)Nc1ccc(OC(F)(F)F)cc1	-1%	0%	.	.	-68*	.
SMILES	Pin1 inhibitor	Epigenetic derep	p53 reactivator	B2AR arrestin	PI4K2A inh	Giardia killer
COc1ccc(C2c3c(n(CCCc4ccccc4)cnc3=N)Oc3ccc4ccccc4c32)cc1OC (stereo not drawn)	0%	.	.	.	.	.
O=C(N/N=C/C(Cl)=C\c1ccccc1)c1cnccn1	7%	0%	13µM*	-1%	16	8
CCOC(=O)N/N=C\c1ccc([N+](=O)[O-])o1	-11%	-2%	4%	-1%	1	-95*
Cc1ccnc(NC(=O)c2sc3ccccc3c2Cl)c1	0%	2%	?	-1%	0	-80*
COc1ccc(C(=O)O/N=C(/c2ccccc2)c2ccncc2)cc1	8%	5%	?	0%	-4	5
Cn1c2cc(S(C)=O)sc2c2cnn(Cc3cccc(O)c3)c(=O)c21 (stereo not drawn)	1%	.	.	.	.	.
CCCC(=O)NC(c1ccc(C)cc1)c1ccc2cccnc2c1O (stereo not drawn)	-1%	.	3%	8%	3	2
CCN(CC)c1ccc(C(=C2C=CC(=[N+](CC)CC)C=C2)c2ccc(S(=O)(=O)O)cc2S(=O)(=O)[O-])cc1	-13%	.	.	.	-56*	?
O=[N+]([O-])c1ccc(CN2CCN(c3ccccc3Cl)CC2)o1	-8%	.	8%	0%	-1	?
O=C(N/N=C/c1ccc([N+](=O)[O-])s1)c1ccccc1Br	3%	4%	-11%	-1%	-3	-96*
OC[C@]1(O)OC[C@@H](O)[C@H](O)[C@@H]1O	.	.	.	.	1	.
O=[N+]([O-])c1ccc(O)c(/C=N/Nc2nc3ccccc3[nH]2)c1	-2%	-1%	25µM*	-1%	-3	19
Cc1ccsc1/C=C/c1ccc2cccc(O)c2n1	5%	?	40µM*	13%	-10	-4
CC1=Nc2ccccc2/C1=C\c1nc(-c2ccc(C(F)(F)F)cc2)oc1O	?	13µM*	-3%	0%	1	-16
O=C(O)Cc1cc(F)c(S(=O)(=O)N2CCN(S(=O)(=O)c3ccc4c(c3)OCCO4)CC2)cc1F	7%	.	.	.	.	.
O=C(Nc1cccc(Cl)c1N1CCOCC1)c1cc([N+](=O)[O-])ccc1N1CCOCC1	1%	.	12%	0%	3	-1
O=C1C(=Cc2ccco2)CCCC1=Cc1ccco1	21%	.	.	.	-3	17
O=c1[nH]c(/C=C/c2ccccn2)nc2ccccc12	-2%	.	11µM*	-1%	-7	43
CCOc1ccc2nc(NC(=O)c3ccoc3C)sc2c1	3%	-3%	?	0%	-83*	-20
COC(=O)c1cccc(-c2ccc(C(c3c(C)[nH][nH]c3=O)c3c(C)[nH][nH]c3=O)o2)c1	9%	-1%	2%	0%	?	-7
Cc1nonc1NC(=O)CSc1nc2c(C)cccc2cc1C#N	?	16µM*	2%	0%	1	-11
